In PubChem BioAssay AID1159580 (chemical genetic matrix, 2015):
Where “and” joins values, the source holds several entries; their conditions need not be identical. Equal entries are not always repeated. About 2,000 (36%) of roughly 5,500 compounds were called active. Roughly 18% stayed inconclusive and do not appear here. Rule as the data show it: active = normalized growth mostly below about 0.91 (no sharp cut-off); inconclusive = no clear call, values can overlap the other calls; inactive = mostly above about 0.92. Some of the results follow.

Experiment: chemical genetic growth profiling, strain panel (AID 1159580);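 also: tested at 20 µM; growth read once vehicle control cultures reached saturation at 30 °C; 1 = growth at the plate median or of vehicle wells; lower values mean less growth of the strain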
Conditions: S. cerevisiae deletion strains, growth OD

Measured: normalized growth

C=NC(C(=O)NC1C(=O)N2C1SC(C)(C)C2C(=O)O)c1ccccc1 (configuration not stated)
inactive: locus YAL013W, strain DEP1, stronger effect = lower value 1.01 | locus YAL021C, strain ccr4, stronger effect = lower value 0.991 | locus YAL026C, strain drs2, stronger effect = lower value 0.994 | locus YAL030W, strain snc1, stronger effect = lower value 1 | locus YBL061C, strain skt5, stronger effect = lower value 1.02 | locus YBR009C, strain hhf1, stronger effect = lower value 0.994 | locus YBR021W, strain FUR4, stronger effect = lower value 0.999 | locus YBR023C, strain chs3, stronger effect = lower value 0.995 | locus YBR171W, strain sec66, stronger effect = lower value 1.02 | locus YBR229C, strain ROT2, stronger effect = lower value 1 | locus YBR231C, strain swc5, stronger effect = lower value 1.02 | locus YBR279W, strain paf1, stronger effect = lower value 1 | locus YCL011C, strain gbp2, stronger effect = lower value 0.989 | locus YCL016C, strain dcc1, stronger effect = lower value 0.986 | locus YCL029C, strain bik1, stronger effect = lower value 1.02 | locus YCL061C, strain MRC1, stronger effect = lower value 0.991 | locus YCL069W, strain vba3, stronger effect = lower value 1.01 | locus YCR088W, strain abp1, stronger effect = lower value 1 | locus YDL005C, strain med2, stronger effect = lower value 0.998 | locus YDL035C, strain GPR1, stronger effect = lower value 1.01 | locus YDL040C, strain nat1, stronger effect = lower value 1.01 | locus YDL074C, strain BRE1, stronger effect = lower value 0.986 | locus YDL101C, strain DUN1, stronger effect = lower value 1.01 | locus YDL134C, strain PPH21, stronger effect = lower value 1.01 | locus YDL185W, strain tfp1, stronger effect = lower value 1.01 | locus YDL192W, strain arf1, stronger effect = lower value 1.01 | locus YDR001C, strain nth1, stronger effect = lower value 0.989 | locus YDR069C, strain doa4, stronger effect = lower value 1.03 | locus YDR101C, strain arx1, stronger effect = lower value 1 | locus YDR137W, strain rgp1, stronger effect = lower value 1.01 | locus YDR150W, strain NUM1, stronger effect = lower value 1.01 | locus YDR159W, strain sac3, stronger effect = lower value 1.07 | locus YDR162C, strain NBP2, stronger effect = lower value 1.03 | locus YDR195W, strain ref2 1 | locus YDR297W, strain sur2, stronger effect = lower value 1.03 | locus YDR318W, strain mcm21, stronger effect = lower value 1.02 | locus YDR334W, strain swr1, stronger effect = lower value 1 | locus YDR335W, strain msn5, stronger effect = lower value 0.983 | locus YDR388W, stronger effect = lower value 1 | locus YDR392W, strain spt3, stronger effect = lower value 0.867 | locus YDR502C, strain sam2, stronger effect = lower value 1.02 | locus YEL003W, strain gim4, stronger effect = lower value 1 | locus YEL037C, strain rad23, stronger effect = lower value 0.994 | locus YEL061C, strain CIN8 (second series), stronger effect = lower value 0.995 | locus YEL061C, strain CIN8, stronger effect = lower value 1 | locus YER015W, strain faa2, stronger effect = lower value 0.978 | locus YER016W, strain bim1, stronger effect = lower value 1.01 | locus YER110C, stronger effect = lower value 1.01 | locus YER111C, strain swi4, stronger effect = lower value 1 | locus YER155C, strain BEM2 (second series), stronger effect = lower value 1.03 | locus YER155C, strain BEM2, stronger effect = lower value 1 | locus YER167W, strain BCK2, stronger effect = lower value 1.02 | locus YFR010W, strain ubp6, stronger effect = lower value 0.993 | locus YGL078C, strain dbp3, stronger effect = lower value 1 | locus YGL086W, strain mad1, stronger effect = lower value 1.02 | locus YGL167C, strain pmr1, stronger effect = lower value 0.992 | locus YGL173C, strain kem1, stronger effect = lower value 1.01 | locus YGL227W, strain vid30, stronger effect = lower value 0.996 | locus YGL240W, strain doc1, stronger effect = lower value 1.04 | locus YGL248W, strain PDE1, stronger effect = lower value 1.02 | locus YGL253W, strain hxk2, stronger effect = lower value 1.01 | locus YGR078C, strain PAC10, stronger effect = lower value 1.01 | locus YGR135W, strain pre9, stronger effect = lower value 1.01 | locus YGR229C, strain SMI1, stronger effect = lower value 0.977 | locus YGR252W, strain gcn5, stronger effect = lower value 1.07 | locus YHR013C, strain ard1, stronger effect = lower value 0.973 | locus YHR027C, strain rpn1, stronger effect = lower value 0.992 | locus YHR030C, strain SLT2, stronger effect = lower value 1.01 and 1 | locus YHR079C, strain IRE1 (second series), stronger effect = lower value 1.01 | locus YHR079C, strain IRE1, stronger effect = lower value 1 | locus YHR094C, strain hxt1, stronger effect = lower value 1.01 | locus YHR129C, strain ARP1, stronger effect = lower value 1.01 | locus YHR142W, strain chs7, stronger effect = lower value 0.994 | locus YHR200W, strain rpn10, stronger effect = lower value 1.03 | locus YIL066C, strain RNR3, stronger effect = lower value 1.01 | locus YIL073C, strain SPO22, stronger effect = lower value 1.07 | locus YIL125W, strain kgd1, stronger effect = lower value 1.01 | locus YIR030C, strain dcg1, stronger effect = lower value 1.02 | locus YJL092W, strain hpr5, stronger effect = lower value 0.994 | locus YJL095W, strain BCK1 (second series), stronger effect = lower value 1 | locus YJL095W, strain BCK1, stronger effect = lower value 1.01 and 0.995 | locus YJL115W, strain asf1, stronger effect = lower value 0.973 | locus YJL129C, strain trk1, stronger effect = lower value 0.991 | locus YJL134W, strain LCB3, stronger effect = lower value 1.01 | locus YJL154C, strain vps35, stronger effect = lower value 1 | locus YJL164C, strain tpk1, stronger effect = lower value 0.977 | locus YJL166W, strain qcr8, stronger effect = lower value 1.02 | locus YJL168C, strain set2, stronger effect = lower value 1.01 | locus YJL187C, strain SWE1 (second series), stronger effect = lower value 1.01 | locus YJL187C, strain SWE1, stronger effect = lower value 1.02 | locus YJR043C, strain POL32, stronger effect = lower value 0.992 | locus YJR066W, strain TOR1, stronger effect = lower value 0.988
